Bioassay records: PubChem, National Center for Advancing Translational Sciences (NCATS)
Only some compounds are listed: those with a hit (about 2.4% of all), similar ones and a draw of the others.
D2 PAM-1: positive allosteric modulators of human D2 dopamine receptor; 0.23% of 360,000 active; potentiation, % (test concentration not listed); DiscoveRx D2 beta-arrestin cells, luminescence, 90 min; 100% = 57 uM dopamine signal; P14416; AID 624464; in the data active means potentiation above about 50%; inconclusive means mostly about 30% to 49%
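PathHunter D2 cells, attached overnight at 37 deg C, received compound in DMSO plus dopamine at EC20 (50 nM final) for 90 min at 37 deg C. Beta-arrestin recruitment was read as luminescence after 1 h with detection reagent at ambient temperature.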
D2 ag-1: human D2 receptor agonism in beta-arrestin assay. P14416. DiscoveRx PathHunter D2 beta-arrestin, luminescence, 90 min; 100% = 57 uM dopamine signal. activation, % (concentration not given with the values). 0.084% of 360,000 active. AID 624465; in the data active means activation above about 40%; inconclusive means between about 15% and that limit
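Agonist mode: compounds alone added to overnight-plated D2 PathHunter cells for 90 min at 37 C, with 57 uM final dopamine (EC100) defining full response. Beta-arrestin recruitment detected by chemiluminescent reagent, read after 1 h at ambient temperature.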
D2 PAM-2: positive allosteric modulators of human D2 dopamine receptor; AID 485347; potentiation, % at 10 µM; P14416; 0.34% of 340,000 active; HEK293 T-REx D2, calcium flux, EC20 dopamine potentiation;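 active means potentiation over 3 SD above the plate norm, cut at about 30% in these data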; further: 0% is about no effect
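Calcium flux readout, no-wash dye, 1 read/s. Inducible HEK293 Trex D2 line, overnight 30 C. Compound alone 180 s (agonist flags), then EC20 dopamine, another 180 s to score potentiation.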
D2 ag-2: D2 dopamine receptor (human) agonism | 0.53% of 340,000 active | activation, % at 2 µM | HEK293 T-REx D2 cells, calcium flux agonist mode | AID 485358 | P14416;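 active means activation over 3 SD above normal in the single-dose calcium agonist read, cut at about 30% in these data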; further: 0% is about no effect
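Tetracycline-induced HEK293 T-REx cells with force-coupled D2 receptor, plated overnight at 30 C, loaded with no-wash calcium dye. After a 10 s baseline, compound was pin-added and calcium flux read kinetically for 180 s; calcium rises flagged agonists.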
D2 antagonist: antagonizes the human D2 dopamine receptor | AID 485344 | HEK293 TREx D2 cells, calcium flux, dopamine EC80 | P14416 | 2% of 340,000 active | inhibition, % at 10 µM; in the data active means inhibition above about 30%; inactive means below that, where a call was filed; further: 0% is about no effect
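Dopamine at EC80 is the agonist stimulus; test compounds precede it by 180 s. Calcium flux read kinetically in a force-coupled, inducible HEK293 T-REx D2 cell line.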
D3 ag: D3 receptor agonism confirmed, beta-arrestin readout; shares compounds with D2 ag-2; DiscoveRx D3 beta-arrestin cells, luminescence, 90 min; Potency, µM (doses to about 76.9 µM), inactives show at the top dose activation, hits mostly activators; 4% of 2,300 active; AID 720506;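 further: potency means the concentration at half of the fitted maximal effect; 100% = dopamine control response; nearly all actives have a fitted effect of over 70% in size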
Target sequence (P35462 whole entry, looked up): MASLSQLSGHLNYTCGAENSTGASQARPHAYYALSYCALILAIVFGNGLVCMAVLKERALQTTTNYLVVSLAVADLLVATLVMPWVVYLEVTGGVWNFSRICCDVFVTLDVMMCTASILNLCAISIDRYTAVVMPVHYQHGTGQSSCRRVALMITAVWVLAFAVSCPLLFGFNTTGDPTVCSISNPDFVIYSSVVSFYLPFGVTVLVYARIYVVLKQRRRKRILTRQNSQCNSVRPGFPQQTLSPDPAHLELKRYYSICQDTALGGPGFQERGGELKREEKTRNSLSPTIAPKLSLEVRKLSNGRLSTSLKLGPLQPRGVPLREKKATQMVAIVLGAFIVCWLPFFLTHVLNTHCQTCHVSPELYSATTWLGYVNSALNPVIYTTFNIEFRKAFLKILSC
D2 ag-3: counter-screen for D3 agonists: human D2 dopamine receptor agonism. shares compounds with D2 ag-2. DiscoveRx PathHunter D2 beta-arrestin, luminescence, 90 min; response scale: percent relative to full dopamine signal. Potency, µM (doses to about 76.9 µM), for inactives: top-dose activation, actives largely listed as activators. 5.9% of 2,300 active; further: potency means the concentration at half of the fitted maximal effect; % of control where 0% means no effect; nearly all actives have a fitted effect of over 70% in size
Numbers without * were called inactive; ? = inconclusive; nt = no result given; ! = not active in a repeat. Unless noted, the call rests on the fitted dose curve; in most records, active means well fitted activation curve with a large enough effect; inconclusive means small, poorly fitted or top-dose-only effect; inactive means flat fitted curve, though single readings scatter.

SMILES	D2 PAM-1	D2 ag-1	D2 PAM-2	D2 ag-2	D2 antagonist	D3 ag	D2 ag-3
O=C(O)COc1ccccc1/C=N/NC(=O)C(O)c1ccccc1 (centres undefined)	-5.5	-6.4	1.1	0.0	-15.1	nt	nt
COc1ccc(/C=C/C(=O)C2CC2)cc1COc1c(C)cccc1C	0.5	4.2	nt	0.9	10.4	nt	nt
O=C(NCCN1CCN(c2ccccc2)CC1)c1ccccc1F	-17.1	?	-28.2	79.3*	72.2*	?	14.9%
CC(=O)c1ccc(N2CCN(c3ncnc4c3c(-c3ccccc3)cn4-c3cccc(C)c3)CC2)cc1	nt	nt	-4.1	-0.3	nt	nt	nt
O=C(c1cccs1)N1CCC(C(=O)N2CCN(Cc3ccc4c(c3)OCO4)CC2)CC1	7.0	?	-21.7	67.5*	52.1*	16.9%	?
Cc1ccccc1C(=O)Nc1nnc(SC(C)C)s1	-29.0	1.1	-2.6	17.9	29.0	-3.0%	-1.3%
COc1cc(C(CCN2CCN(c3ccccc3)CC2)c2c(OC)cc(OC)c3c(C)cc(=O)oc23)cc(OC)c1OC (centres undefined)	-27.5	0.1	-15.1	25.4	12.1	-22.1%	-5.1%
O=C(CSc1ccc(F)cc1)NNC(=O)c1ccccc1Br	-0.7	-5.1	-14.5	-0.4	24.9	nt	nt
O=C(c1cc2ccccc2o1)N1CCN(CCOc2ccccc2)CC1	-26.9	?	-37.8	75.6*	96.2*	0.199µM*	?
CSCCC(=O)N1CC[C@@H](N2CCN(c3ccccc3F)CC2)[C@H](O)C1	7.7	10.6	3.7	29.9	44.6*	21.7%	?
Cc1nn(-c2ccccc2)c2nc(C3CC3)cc(C(=O)Nc3cccc(F)c3)c12	nt	nt	-3.6	1.4	nt	nt	nt
CCCCOC(=O)C1[C@H]2C(=O)N(Cc3cccs3)C[C@]23C=C[C@H]1O3 (some centres undefined)	0.7	4.0	15.6	1.5	0.0	nt	nt
CCc1ccccc1NC(=S)NC1CC2CCC(C1)N2Cc1ccco1 (centres undefined)	-24.4	0.3	-10.9	-0.5	7.2	nt	nt
O=C1CCN(CCCc2ccccc2)CCN1[C@H](CO)c1ccccc1	-15.5	0.1	7.7	0.0	22.6	?	19.6%
CCOc1ccccc1C(=O)N(CCC(=O)OC)c1ccccn1	-15.7	-0.1	-9.7	-0.3	5.2	nt	nt
CCc1cccc2c(-c3ccccc3)nc(SCC(=O)Nc3ccccc3OC)nc12	nt	nt	12.4	1.6	nt	nt	nt
CCC(=O)Oc1ccc(C(=O)Nc2ccc3c(c2)OCO3)cc1	-5.7	5.8	2.2	-1.2	17.4	1.9%	1.3%
COc1ccc(NC(=O)c2ccco2)cc1NC(=O)C(C)(C)Oc1ccc(Cl)cc1	nt	nt	-0.7	-0.6	nt	nt	nt
CNC(=S)N1N=C(c2ccc(OC)cc2)CC1c1ccc(Cl)cc1Cl (centres undefined)	0.4	0.6	-3.5	0.2	15.2	nt	nt
COc1ccc(/C=N/NC(=O)CCN2CCN(c3ccccc3)CC2)c(OC)c1OC	-10.4	?	-23.6	79.6*	84.0*	10.7%	?
Cc1nc2c([nH]1)C1(CCN(Cc3ccccc3)CC1)C(C#N)=C(N)O2	7.8	?	-36.0	71.4*	60.0*	7.9%	10.5%
COc1ccc(Cn2ccc3nc(C)c(C(=O)Nc4ccc(OC)cc4)cc3c2=O)cc1	nt	nt	3.1	-0.2	nt	nt	nt
CN1CCc2c(sc(/N=C/c3cc(Cl)ccc3O)c2C#N)C1	25.7	52.1*	-35.7	87.7*	83.3*	-10.9%	9.7%
O=C(CSc1nnc(Cc2ccccc2)n1-c1ccc(Cl)cc1)N1CCOCC1	-7.8	-0.3	2.3	40.0*	-4.4	2.1%	-1.5%
Cc1nc2ccccc2n1CCC(=O)O	20.8	0.0	-1.4	0.2	6.5	nt	nt
SMILES	D2 PAM-1	D2 ag-1	D2 PAM-2	D2 ag-2	D2 antagonist	D3 ag	D2 ag-3
Cc1ccc(C(=Cc2ccc([N+](=O)[O-])cc2)C(=O)O)cc1	-4.7	-2.7	nt	nt	nt	nt	nt
COc1cccc(CN2CCN(Cc3cc(OC)c(OC)c(OC)c3)CC2)c1OC	-11.2	5.3	-8.7	-0.4	4.0	-0.2%	-1.4%
COc1ccc(Cn2nnnc2CN2CCc3ccccc3C2)cc1	11.3	?	-11.1	56.7*	34.4*	6.3%	?
CCS(=O)(=O)N1CCC(C(=O)NCCCN2CCN(c3ccccc3F)CC2)CC1	17.7	?	-17.9	68.7*	86.4*	?	?
Cc1ccc(F)c(S(=O)(=O)NC(=O)C2(C)CCN2C(=O)CCC2CCCC2)c1 (centres undefined)	2.0	-2.9	nt	nt	nt	nt	nt
O=C(CCC(=O)Nc1ccc(Br)cc1)N/N=C/c1ccccc1F	-5.5	3.3	-0.6	-0.5	7.1	nt	nt
O=C(CN1CCCC1)Nc1cc(C(F)(F)F)cc(C(F)(F)F)c1	-10.1	3.0	-20.9	51.0*	24.0	-17.0%	18.5%
CCCc1ccc(OCC(O)CN2CCN(c3ccccc3)CC2)cc1 (centres undefined)	-6.7	?	-26.2	61.5*	68.7*	-5.5%	?
CCc1nc2c(OCCOc3ccc(F)cc3)cccn2c1N(C)C(=O)c1ccco1	-2.8	6.1	nt	nt	nt	nt	nt
O=C1CC(=C2c3ccccc3-c3ccccc32)C(=O)N1CCCCN1CCN(c2ccccc2)CC1	-13.0	12.9	-16.4	73.5*	43.9*	8.1%	22.9%
Cc1ccc2c(c1)N(C(=O)CCC(=O)NCCCN1CC(C)CC(C)C1)CCO2 (centres undefined)	-10.3	-3.0	-12.9	-0.1	-15.6	nt	nt
CC(CN1CCN(CCOCCO)CC1)CN1c2ccccc2Sc2ccc(Cl)cc21 (centres undefined)	-21.4	2.7	nt	nt	nt	nt	nt
O=C(CCN1CCN(c2ccccc2)CC1)NNC(=S)Nc1ccccc1Cl	-24.3	7.0	-21.7	53.7*	66.3*	-2.6%	3.2%
CC(CCc1ccccc1)NC(=O)COC(=O)c1ccc(S(C)(=O)=O)c([N+](=O)[O-])c1 (centres undefined)	-5.7	-1.8	-1.8	0.0	1.9	nt	nt
COCCN(C(=O)c1ccc(COc2ccccc2)o1)c1c(N)n(CC(C)C)c(=O)[nH]c1=O	-14.7	3.6	1.4	-0.2	-13.2	-7.4%	-2.4%
O=C(Nc1c(C(=O)N2CCN(c3ccccc3F)CC2)oc2ccccc12)c1ccc(Br)o1	nt	nt	3.7	3.2	nt	nt	nt
Cc1ccc(NC(=O)COc2coc(CN3CCN(Cc4ccccc4)CC3)cc2=O)cc1	-7.0	3.7	11.3	-1.3	3.9	nt	nt
COc1ccccc1NC(=O)c1cc([N+](=O)[O-])ccc1NCCN1C(=O)CCC1=O	-5.2	-3.5	-24.3	46.9*	-7.9	-6.1%	-9.0%
